Source: PubChem (National Center for Advancing Translational Sciences (NCATS))
Shown are actives, neighbours in structure and some others; about 7.9% of the full set was active somewhere.
HCV inh: HCV inhibition. Huh7.5.1 HCVcc-Cre infection, luciferase reporter, 44 h. Potency, µM (top dose mostly 41.8 µM), for the others: top-dose activity change, negative = inhibition, most hits filed as inhibitors. actives 3.4% (n = 340,000). AID 651820; active = well fitted inhibition curve with a large enough effect; inconclusive = small, poorly fitted or top-dose-only effect, or another doubt; inactive = no such curve, though single readings can be large or run the other way; also: potency is read from the fitted curve at half-maximal effect
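A cell-based infection assay in which seeded cells (1,000 per well) receive test compound after 4 h, are inoculated with HCVcc-Cre at approximately 0.5 moi, and are incubated 44 h before luminescence detection.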
MARV entry inh: inhibitors of Marburg virus binding or cell entry; Marburg virus pseudotyped entry inhibition, cell reporter; actives 1.8% (n = 300,000); Potency, µM (doses to about 37.8 µM), without a hit: at the highest dose activity change, negative = inhibition, usual class: inhibitors; calls by dose curve; tested in HEK293 cells; also: potency is read from the fitted curve at half-maximal effect
LASV entry inh: inhibitors of Lassa virus binding or cell entry. Potency, µM (top dose mostly 37.9 µM), for the others: at the highest dose activity change, negative = inhibition, most hits filed as inhibitors. AID 540256. Lassa virus pseudotype entry inhibition, cell reporter. actives 1.2% (n = 300,000); calls by dose curve; tested in HEK293 cells; also: potency is read from the fitted curve at half-maximal effect; nearly all actives have a fitted effect of over 50% in size
FMDV antiviral: foot and mouth disease virus antiviral activity; FMDV antiviral cell-based qHTS; Potency, µM (doses to about 57.9 µM), for the others: at the top dose activity change, negative = inhibition, hits mostly inhibitors; actives 1.2% (n = 410,000); calls by dose curve; tested in HEK293T cells; also: read-out not given here; potency is read from the fitted curve at half-maximal effect; nearly all actives have a fitted effect of over 45% in size
HCMV antiviral: human cytomegalovirus inhibition | HFF cells, HCMV-luciferase reporter, 72 h; active compounds read low | activity change, negative = inhibition, % at 57.5 µM | actives 4.5% (n = 410,000) | AID 1259415; in the data active = activity change below about -60%; inconclusive = no clear call, values can overlap the other calls; inactive = above about -39%
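HFF cells seeded 16 h at 37C, treated with compounds, infected with luciferase-reporter HCMV at MOI 1 PFU/cell; luciferase read at 72 h post infection, normalized to buffer-only and Salinomycin controls.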
Numbers without * were called inactive; ? = inconclusive; nt = not tested or not shown; ! = a repeat was not active; [ ] = dose if it differs, or a comment. % is scaled to controls: 0 for no effect and ±100 for the full control effect.

SMILES | HCV inh | MARV entry inh | LASV entry inh | FMDV antiviral | HCMV antiviral
CCn1c2ccccc2c2cc(NC(=O)c3cccc(OC)c3)ccc21 | 11µM* | ? | ? | 23% | 45
Cc1cc[n+](-c2[nH]c(=O)sc2/C=N/NC([S-])=Nc2ccccc2)cc1 | ? | ? | 5% | -11% | -61*
COC(=O)CCNC(=O)N1CCN(c2nnc(C)c3c(C)n(-c4ccccc4)nc23)CC1 | nt | nt | -2%[46.1 µM] | -26% | -4
Cc1cccc2[nH]c3c(N4CC=C(c5ccc(F)cc5)CC4)ncnc3c12 | 13µM* | 11µM* | ? | 40µM* | ?
Cc1ccc(NC(=O)Cn2nc(Cc3ccncc3)c3ccccc3c2=O)c(Cl)c1 | nt | 10%[46.1 µM] | 19%[46.1 µM] | -20% | -97*
O=C(N/N=C/c1cn(-c2cccs2)nc1-c1ccccc1)c1ccccc1Br | 7.1µM* | -28% | -13% | 17% | 38
CCCN(C(=O)c1ccc2c(SCC(=O)O)c3c(nc2c1)CCC3)c1cccc(C)c1 | 12% | nt | nt | -10% | -60*
Cc1ccccc1C(=O)N1CCN(c2ccc(NC(=O)c3ccc4c(c3)OCO4)cc2)CC1 | ? | ? | ? | 13µM* | -38
COC(=O)C(c1ccccc1)(c1cn(C)c2ccccc12)C(Nc1ccc(Cl)cc1)c1ccccc1 (stereo unspecified) | nt | nt | nt | nt | -27
Cc1ccc2nc(/C(C#N)=C/c3ccc(-c4cccc([N+](=O)[O-])c4)o3)[nH]c2c1 | -27% | 5% | 2% | 3% | -62*
CCc1ccccc1NC(=O)C1CCN(S(=O)(=O)c2cn(C)cn2)CC1 | nt | nt | -3%[46.1 µM] | -13% | 34
O=C(C1CCCN(S(=O)(=O)Cc2ccccc2)C1)N1CCC(Cc2ccccc2)CC1 (stereo unspecified) | ? | -28% | -17% | 40µM* | -5
COCC(=O)Nc1cc(C(=O)NC2Cc3ccccc3C2)cc2nc(-c3cccnc3)n(C)c12 | nt | nt | nt | 4% | nt
CCOC(=O)c1ccc(NC(=O)CCc2c(C)nc3c(c(C)nn3C)c2C)cc1 | nt | -15%[46.1 µM] | 0%[46.1 µM] | ? | -4
Cc1ccc(-c2n[nH]c3c2C(c2cccs2)N(c2ccc(Cl)cc2)C3=O)cc1 (stereo unspecified) | nt | ? | ? | ? | -105*
Fc1ccc(C(NCCc2ccccc2)c2nnc(-c3ccccc3Cl)o2)cc1 (stereo unspecified) | nt | ? | -26%[46.1 µM] | 19% | -5
O=C(/C=C/c1cccs1)c1cc(F)ccc1OC(=O)N1CCOCC1 | ? | -13% | -3% | 22µM* | -16
O=C(CCS(=O)(=O)c1cc2c(cc1Cl)NC(=O)CO2)NCCc1ccccc1 | 0% | 3%[46.1 µM] | 1%[46.1 µM] | -11% | -104*!
S=c1[nH]nc(Cc2ccccc2)n1Cc1ccco1 | 12% | 0% | 4% | -23% | -109*
CCOC(=O)/C=C/C(=O)Nc1cc(S(=O)(=O)Nc2ccc(OC)cc2)ccc1N1CCOCC1 | ? | ? | ? | 32µM* | -29
CC(=O)Nc1ccc(S(=O)(=O)N2c3ccc(F)cc3CCC2C)cc1 (stereo unspecified) | -23% | nt | nt | -9% | -31
CC(C)NC(=O)CSc1nc(Cc2cccs2)nc2ccccc12 | -26% | -20% | 0% | nt | -81*
Cc1ccc(S(=O)(=O)N2CCN(c3nc(CN4CCCC4)nc4sc(C)c(C)c34)CC2)cc1 | ? | nt | nt | -22% | 0
Cc1ccc(NC(=O)Cn2cc(C(=O)c3ccco3)c3ccccc32)c(C)c1 | nt | nt | ? | -25% | -73*
COc1ccc(OCC(=O)Nc2cccc(-c3nc4ccccc4o3)c2)cc1 | 10µM* | -14% | 3% | -1% | 20
SMILES | HCV inh | MARV entry inh | LASV entry inh | FMDV antiviral | HCMV antiviral
O=C(N/N=C/c1ccc(OC(=O)c2ccc(Br)cc2)cc1)c1ccncc1 | 18% | 20%[46.1 µM] | -10% | 26% | 13
COC(=O)C12OCC34C(CC5C(C)=C(O)C(=O)CC5(C)C3C(O)C1O)OC(=O)C(OC(=O)C=C(C)C)C24 (stereo unspecified) | nt | ? | ? | -42% | -99*
COc1ccc(OCCn2nnc3sc4c(c3c2=O)CCC(C(C)(C)C)C4)cc1 (stereo unspecified) | nt | -13%[46.1 µM] | 22%[46.1 µM] | -27% | 12
Cc1cccc(C)c1OCC(=O)Nc1cccc(NC(=O)c2ccco2)c1 | 11µM* | ? | ? | 0% | -31
COc1ccc(C(C(=O)c2ccccc2)c2ccccc2)cc1 (stereo unspecified) | nt | nt | nt | -12% | -82*
COc1ccc(CCNC(=O)NCc2noc3ccc(C)cc23)c(OC)c1 | nt | nt | -2%[46.1 µM] | -8% | -19
C[C@H]1COC(=O)[C@H](Cc2ccc(F)cc2)C/C=C\C[C@@H](CC(=O)NCCO)C(=O)N1 | 0% | nt | nt | -1% | 6
COc1ccc(/C=C\C(=O)Nc2ccccc2C(=O)O)cc1OC | nt | ? | nt | 20µM* | nt
Clc1ccc(NCc2nnc3n2CCCCC3)cc1 | 6% | -8% | 3% | -15% | -99*
COc1ccccc1C(=O)Nc1nc2n(n1)C(c1ccc(F)cc1)C=C(c1ccc(Cl)cc1)N2 (stereo unspecified) | nt | 11%[46.1 µM] | 2%[46.1 µM] | -17% | -22
CC(C)(C)c1ccc(-c2nc(SCC(=O)Nc3ccc(Cl)cc3)[nH]c(=O)c2C#N)cc1 | nt | ? | 5%[46.1 µM] | -17% | -32
O=C(NCc1cccs1)c1ccc(Cn2c(SCc3ccc(F)cc3)nc3cccnc32)cc1 | nt | nt | -15%[46.1 µM] | -22% | -63*
COC(=O)C1=C(C)C(=O)[C@]2(O)c3ccccc3N(C)[C@]12C | nt | 18%[14.2 µM] | nt | nt | nt
CCOc1cc(/C=C2\COc3ccccc3C2=O)cc(Br)c1OCC(=O)N(C)C | ? | ? | ? | 10µM* | -39
COc1ccc(C(=O)Nc2ccccc2C(=O)N(Cc2ccco2)C(C(N)=O)C(C)C)cc1 (stereo unspecified) | -22% | ? | ? | -3% | -76*
Cc1nc2ccc(F)cc2cc1C(=O)Nc1ccc(Cl)c(Cl)c1 | -16% | -14% | -18% | -19% | -61*
Cc1ccc(-c2csc(C3=C(O)CN(NC(=O)c4ccc([N+](=O)[O-])cc4)C3=N)n2)cc1 | 2% | -14%[46.1 µM] | ? | -5% | -28
O=C(Nc1ccc(F)cc1)Nc1cc(OCC(F)(F)F)cc(OCC(F)(F)F)c1 | ? | 8.9µM* | 18µM* | -9% | -101*
COc1ccc(CNCCC(c2ccccc2)c2ccc(OC(C)C)cc2)cc1OC (stereo unspecified) | 11µM* | ? | 6.3µM* | -25% | -37
Cc1ccc(OCCSc2nc3ccccc3n2CC(=O)N2CCOCC2)cc1C | nt | -22%[46.1 µM] | 26%[46.1 µM] | 0% | -4
S=C(NCCN(C1CCCCC1)C1CCCC1)Nc1cccc(Cl)c1 | 13µM* | ? | ? | -16% | -85*
CCC(C)c1ccc(C(CC)NC(=O)C2CCCO2)cc1 (stereo unspecified) | 10µM* | nt | nt | ? | -37
CCSc1ccccc1C(=O)Nc1ccc(-c2nc3ccccc3s2)c(O)c1 | nt | nt | ? | 53% | ?
CN(c1ccc(C(=O)Nc2cccnc2)cc1)S(=O)(=O)c1ccccc1 | ? | -24%[46.1 µM] | -4% | ? | -71*
CCN(CC)c1ccc(NC(=O)CN2C(=O)c3cccnc3Oc3ccccc32)c(C)c1 | nt | nt | -2%[46.1 µM] | 20% | 0
O=C(NCc1ccco1)c1ccc(Cn2cc([N+](=O)[O-])cn2)o1 | 5% | 6% | 1% | 8% | 20
Cc1nc2ccccc2nc1OCC(=O)Nc1ccc2ccccc2c1 | ? | -7% | 3% | -11% | 40
COc1cc(C=CC(=O)c2ccccc2)cc(OC)c1OC | nt | nt | nt | 16µM* | 4
COc1ccc(NC(=O)CCc2c(C)nc3c(-c4ccc(F)cc4)c(C)nn3c2C)c(OC)c1 | nt | ? | 27%[46.1 µM] | ? | 0
